Vaccinia Venus = qHTS for Stage-Specific Inhibitors of Vaccinia Orthopoxvirus: Venus Reporter Primary qHTS | Vaccinia virus Venus reporter expression, fluorescence | AID 720580, 2013 | Potency, µM (titrated, usually from 36.5 µM), for the others: top-dose activity change, negative = inhibition, actives largely listed as inhibitors | 330,000 tested, 0.46% active; calls by dose curve; tested in A549 cells; note: potency is the fitted concentration of half-maximal effect; % is set by controls: 0 for no effect and ±100 for the full control effect; nearly all actives have a fitted effect of over 30% in size
Lassa entry inh = qHTS for Inhibitors of binding or entry into cells for Lassa Virus; 300,000 tested, 1.2% active; AID 540256, 2011; Lassa virus pseudotype entry inhibition, cell reporter; Potency, µM (titrated, usually from 37.9 µM), without a hit: at the top dose activity change, negative = inhibition, most hits filed as inhibitors; calls by dose curve; tested in HEK293 cells; note: potency is the fitted concentration of half-maximal effect; % is set by controls: 0 for no effect and ±100 for the full control effect; nearly all actives have a fitted effect of over 50% in size
Marburg entry inh = qHTS for inhibitors of binding or entry into cells for Marburg Virus | Potency, µM (series often up to 37.8 µM), without a hit: at the highest dose activity change, negative = inhibition, most hits filed as inhibitors | AID 540276, 2011 | Marburg virus pseudotyped entry inhibition, cell reporter | 300,000 tested, 1.8% active; calls by dose curve; tested in HEK293 cells; note: potency is the fitted concentration of half-maximal effect; % is set by controls: 0 for no effect and ±100 for the full control effect
VACV mCherry inh = qHTS for Stage-Specific Inhibitors of Vaccinia Orthopoxvirus: mCherry Reporter Primary qHTS | Vaccinia virus mCherry reporter infection, fluorescence | Potency, µM (top dose mostly 36.5 µM), without a hit: at the highest dose activity change, negative = inhibition, hits mostly inhibitors | 310,000 tested, 0.63% active; calls by dose curve; tested in A549 cells; note: potency is the fitted concentration of half-maximal effect; % is set by controls: 0 for no effect and ±100 for the full control effect; nearly all actives have a fitted effect of over 35% in size
CHX counter = Cycloheximide Counterscreen for Small Molecule Inhibitors of Shiga Toxin | cell reporter, cycloheximide protein synthesis inhibition counterscreen | max response, % | 300,000 tested, 12% active | AID 2314, 2010; in the data active = max response mostly above about 13%, no sharp cut-off; inactive = mostly below about 14%; note: read at 38.3 µM for the half of the compounds with a filed dose; 0% is about no effect
Shiga inhibitor = A qHTS for Small Molecule Inhibitors of Shiga Toxin. 290,000 tested, 9.2% active. Vero cells, Shiga toxin protein synthesis inhibition reporter. AID 2315, 2010. inhibition, % at 38.7 µM; in the data active = inhibition mostly above about 28%, no sharp cut-off; inactive = mostly below about 43%; note: 0% is about no effect
The depositor's hits bear a star; i = inactive; ? = inconclusive; / = no result given; + = active, no number; ! = not confirmed by another sample; [ ] = remark or other dose. The entries come from a sample that favours hits as a whole.

SMILES | Vaccinia Venus | Lassa entry inh | Marburg entry inh | VACV mCherry inh | CHX counter | Shiga inhibitor
COc1ccc(-c2csc(C)n2)cc1Br | -12% | 5%[46.1 µM] | ? | i | 35* | 74*
N#Cc1ccc(-c2cn3c(n2)SCC3)cc1 | / | / | / | / | 36* | 64*
Cc1csc(NC(=O)c2ccc(S(=O)(=O)N3CCN(C)CC3)cc2)n1 | -6% | 14%[46.1 µM] | 8%[46.1 µM] | 2% | 32* | 58*
Cc1ccccc1CSCC(=O)Nc1ccccc1F | -16% | -15%[46.1 µM] | ? | -8% | 44* | /
Cc1ccc(NC(=S)/N=C(\N)Nc2nc(C)c3ccccc3n2)cc1C | -23% | -24% | ? | -12% | 22* | 20
CCCSc1nsc(NC(=O)CCC)n1 | -8% | ? | ? | -13% | 37* | 104*
COCCNC(=O)Nc1ccc2c(c1)N(C)C(=O)c1ccccc1S2 | -5% | -18% | -15%[46.1 µM] | -2% | -4 | -11
COc1ccc(N2CCN(C(=O)c3cc4ccccc4o3)CC2)cc1 | -3% | 10%[46.1 µM] | 22%[46.1 µM] | -2% | 10 | 13
CCCn1c(-c2ccc(OC)cc2)nc2ccccc21 | / | -1% | 1% | / | 13* | 10
CCc1ccc(C(=O)Cc2cc3cccc(OC)c3oc2=O)cc1 | / | / | / | / | 28* | 64*
CCCCCc1cc(=O)oc2c(C(CCN3CCCCC3)c3ccc(OC)cc3)c(OC)cc(OC)c12 (stereo unspecified) | ? | / | / | 13µM* | -14 | -18
c1csc(-c2ncc3ccccn23)c1 | -25% | -1% | 9% | / | 40* | 68*
Cc1ccc(/C=C/C(=O)c2ccc(N3CCOCC3)cc2)s1 | -6% | ? | ? | -13% | 27* | 83
CCOc1ccc(CC(=O)NCCc2csc(-c3ccc(Cl)cc3)n2)cc1 | -22% | 0%[46.1 µM] | / | ? | / | /
COc1cc(C2CC(=O)Nc3cc(C)c(C)cc32)cc(OC)c1OC (stereo unspecified) | -19% | ? | -22% | ? | -4 | 21
COc1cc(O)c2c(=O)cc(-c3ccccc3)oc2c1 | -12% | / | / | -10% | 11* | 14
O=C(CSc1ncn(-c2ccccc2)n1)NCc1ccccc1 | / | 1% | -32% | / | -2 | -3
Clc1ccc(OCCN2CCCCC2)cc1Cl | -7% | 5% | ? | -8% | 6 | -11
CCOc1ccc(N2CC(NC(=O)/C=C\c3ccc4c(c3)OCO4)CC2=O)cc1 (stereo unspecified) | -11% | 14%[46.1 µM] | / | -10% | / | /
c1ccc(Sc2ncnc3c2oc2ccccc23)cc1 | / | ? | ? | / | 33* | 81*
COc1ccc(CNC(=O)Cn2c(=O)c3cccn3c3ccccc32)cc1 | ? | -22%[46.1 µM] | / | -29% | / | /
CC[N+](CC)(CC)c1ccc(/C=C/c2ccc3ccccc3n2)cc1 | i | / | / | i | / | /
COc1ccc(/C=C/C(=O)N(C)C2CCCCC2)cc1Br | -10% | ? | ? | -15% | 26* | 78*
O=C(CSc1ccc(-c2nc3ccccc3[nH]2)cn1)Nc1ccc(S(=O)(=O)N2CCCC2)cc1 | -2% | -1% | 24% | 9% | 40* | 33*
COc1ccc(Br)cc1CN(C)CC(=O)NCCc1ccccc1 | -4% | 3% | -25%[46.1 µM] | -13% | 1 | -12
SMILES | Vaccinia Venus | Lassa entry inh | Marburg entry inh | VACV mCherry inh | CHX counter | Shiga inhibitor
COc1ccc(-n2cc(CNCCN3CCOC3=O)c(-c3ccccc3Cl)n2)cc1 | 5%[7.34 µM] | / | / | -4%[7.34 µM] | -2 | -4
Cc1ccc(OCCNCc2ccccc2)c(C)c1 | -2% | 1% | -1% | -10% | 8 | 8
CCC(CC)c1nnc(NC(=O)c2ccc3c(c2)OCO3)s1 | -3% | ? | ? | -12% | 19* | 62*
CCCCOC(=O)c1ccc(NC(=O)c2nn(C)cc2Br)cc1 | / | 8% | 7% | / | 30* | 79*
O=C(NCC1OCCCN1S(=O)(=O)c1cc(F)ccc1F)C(=O)NC1CCCCCC1 (stereo unspecified) | / | / | / | / | 15* | 6
COc1ccc2oc(=O)c(C(=O)NCCc3c(C)[nH]c4c(C)cccc34)cc2c1 | -2% | ? | ? | -7% | / | /
CCN(CC)c1ccc(NC(=O)Nc2cccc3ccccc23)cc1 | -14% | -10% | ? | -30% | 15* | 30
COc1ccccc1NC(=O)C1=C(C)Nc2nc(CCCO)nn2C1c1cccc(O)c1 (stereo unspecified) | -13% | -6%[46.1 µM] | 0%[46.1 µM] | -8% | / | /
CCN(CC)CCOC(=O)c1cc(Cl)c(N)cc1OC | -16% | ? | 13µM*! | i | / | /
CCN1C(=O)NC(c2ccccc2)C(C(=O)OC)=C1C (stereo unspecified) | / | / | 7%[14.2 µM] | / | / | /
O=C(NC(=S)Nc1ccccc1N1CCOCC1)c1cccs1 | -6% | -1% | ? | i | -5 | 12
Oc1ccc(NC(=S)N=Nc2c(O)[nH]c3ccc(Br)cc23)cc1 | -16% | 11µM* | ? | ? | 12 | 24
c1ccc(COc2ccc(OCCCN3CCCC3)cc2)cc1 | -16% | ? | 13µM* | -4% | 38* | +
COc1ccccc1N=Nc1c(O)[nH]c2ccc(Br)cc12 | -11% | 12%[46.1 µM] | 21%[46.1 µM] | -14% | 2 | 29
Cc1cc(=O)[nH]c(SCCCOc2ccc(F)cc2)n1 | / | 10% | -2% | / | 27 | -3
CCN(CC)C(=O)c1sc2c(c1C)c(=O)n(Cc1ccccc1)c(=O)n2Cc1c(C)cc(C)cc1C | -28% | ? | / | ? | / | /
CCOc1ccc(N/C=C/C(=O)c2ccc(OC)cc2)c([N+](=O)[O-])c1 | -11% | 15% | -1% | -7% | 39* | 132*
CCOc1ccc(C(=O)Nc2ccc3c(c2)OCCO3)cc1Br | -10% | 2%[46.1 µM] | / | -11% | / | /
CCOc1ccccc1C1N=C(c2ccc(OC)cc2)CC(c2ccccc2O)N1 (stereo unspecified) | -21% | -19% | 13% | ? | 46* | 114*
O=C(CCC1N=C2c3ccccc3N=C(SCc3ccccc3F)N2C1=O)NCc1ccc(F)cc1 (stereo unspecified) | -25% | ? | / | ? | / | /
COc1cccc(CNc2ccc(F)c([N+](=O)[O-])c2)c1O | -20% | -18% | ? | -28% | 30* | 47*
COc1ccc(NC(=S)N=Nc2c(O)[nH]c3ccccc23)cc1 | / | / | / | / | 3 | 21
CN(C)c1ccc(-c2nnc(-c3ccccc3F)o2)cc1 | / | / | / | / | 28* | 59*
CC(=O)Oc1ccc2ccccc2c1C(NC(=O)Cc1ccccc1)c1ccc(Cl)cc1 (stereo unspecified) | ? | 5% | ? | 28µM* | -1 | -16
COc1cc(/C=N/N2CCOCC2)ccc1OCc1ccc(Cl)cc1 | 5% | 2% | -12%[46.1 µM] | i | 37* | 82*
NC(=O)c1cnn(-c2cc(Oc3ccccc3)ncn2)c1N | -20% | ? | ? | i | 47* | 59
C#CCN1C(=O)CC[C@@]23C1=NC(C(=O)OC)=C(C(=O)OC)[C@@H]2N(CC=C(C)C)c1ccccc13 | / | ? | 15%[14.2 µM] | / | / | /
